The campaign covered roughly 69,000 compounds. About 8,600 (12%) showed an effect of 50% or more. What follows is part of a selection rich in strong results, with near analogues and random picks from the rest.

The test relates to Plasmodium berghei. Briefly: Screen against P. berghei liver stage (PbLuc), transformed with Luciferase, at 10uM. It is filed as functional, HepG2. The note with it: tested at 10 uM.
In the case of `CC(C)[C@@H]1CN(C(=O)NCCc2ccccc2)C[C@H]1NS(=O)(=O)N(C)C`, the INHIBITION was 41.3%. In the case of `CC(C)COCc1cncc2c1CCN(C(=O)c1cscn1)C2`, the INHIBITION came to 18.6%. Consider `CCC(C)N(Cc1cccnc1)Cc1ccccc1Cn1cccn1` (configuration not stated), for which the INHIBITION is on record as 31.3%. Consider `Cc1cc(C)n(CC2CN(CC(=O)NC3CCCC3)CCO2)n1` (configuration not stated), for which the INHIBITION is 0.706%.

Consider `CN(C(=O)COc1ccc(-c2noc(C3CCCO3)n2)cc1)C1CC1` (configuration not stated), for which the INHIBITION is reported as -27.3%. To `COc1ccc(-c2ccoc2)cc1CNC1CCCC1` belongs 61.9%; to `Cc1nn(C)c(Cl)c1C1CCCN1CC(=O)N1CCCCC1` (configuration not stated), -3.21%; to `CC1CCCCN1C(=O)CCc1nnc(-c2ccccc2)o1` (configuration not stated), 51.5%. For the molecule `Cc1csc(CN2CC[C@H]3C[C@@H](c4noc(C)n4)O[C@@H]3C2)n1`, the INHIBITION is recorded as 29%. Take `CN(C)c1cccc(CNC(=O)Nc2cc(C#N)ccc2Cl)n1`: the INHIBITION is given as 15.8%. To `Cc1nc(N2CCOCC2)nc2c1CCN(c1nccs1)CC2` belongs 37.8%; to `Cc1ccc(-c2nc(CN3CCCCC3Cn3cncn3)no2)cc1` (configuration not stated), 21.5%; to `Cc1nc(C#N)c(N2CCC(c3nc(-c4ccccc4)no3)CC2)o1`, 57.6%. To `COc1cccc2[nH]c(C(=O)N3CCNCC3C(N)=O)cc12` (configuration not stated) belongs 12.285%. Take `COc1cc(N2CCCC(c3nccn3Cc3ccncc3)C2)ncn1` (configuration not stated): the INHIBITION is recorded as 54.7%. To `CNC(=O)N1CCC2(CC1)c1ncc(C)n1CCN2C` belongs 48.4%; to `COc1ccc(C(C)NCc2cnnn2C)cc1F` (configuration not stated), 36.6%; to `Fc1cccc(N2CCCC3(C2)CN(c2cnccn2)CCO3)c1` (configuration not stated), 23.3%. Then `Cn1ncnc1-c1ccnc(NCc2ccncc2)n1`, with 14.5%; and `CC(=O)N1CCN(C(=O)CN2CCCC2Cn2nc(C)cc2C)CC1` (configuration not stated), with -14.6%; and `CC(=O)N1CCC(n2nccc2-c2cnc(N3CCCC3)nc2)CC1`, with 33.7%.

For `Cn1cc(NCCOc2ccc(F)cc2)cn1`, the INHIBITION is on record as 8.09%.

Regarding `O=C(Cc1cccc(F)c1)NC1CCCc2cn[nH]c21` (configuration not stated), the INHIBITION is on record as 18.7%. For the molecule `CN(C)C(=O)CO[C@H]1CO[C@@]2(CCN(Cc3ccsc3)C2)C1`, the INHIBITION is 24%. Then `CCNC(=O)N1CCC(NC(=O)NCCc2cc3ccccc3o2)C1` (configuration not stated), with -43.8%; and `Cc1nc(C2CCCN2Cc2cc(=O)n(C)c(=O)n2C)no1` (configuration not stated), with 15.3%; and `O=C(CC(F)(F)F)N1C[C@H]2CCN[C@H]2C1`, with 62.3%. Then `CC(C)(C)C(=O)c1ccsc1NC(=O)CCNC(=O)c1ccco1`, with 75.8%; and `CNC(=O)c1cccnc1N1CCC(Oc2ccc(F)cc2)CC1`, with 93.6%; and `c1cnnc(N2CCCC(NCc3nnc(-c4ccco4)o3)C2)c1` (configuration not stated), with 31.8%. To `Cn1cc(C2CCCN2C(=O)COCCc2ccccc2)cn1` (configuration not stated) belongs -32%; to `c1cncc(-c2noc(CN3CCCCC3Cn3cccn3)n2)c1` (configuration not stated), 33.8%. Turning to `Cc1ccc(NC(=O)Cn2cc(I)cn2)cc1`, the INHIBITION is listed as 23.2%. Then `Cn1cnnc1-c1ccnc(NCc2ccc(Br)cc2)c1`, with 8.05%; and `Cc1nc(CN2C[C@@H](NS(=O)(=O)N(C)C)[C@H](C(C)C)C2)cs1`, with 38.3%.

`Cc1cnc(N2CCCOC(CN3CCCCC3)C2)nc1` (configuration not stated): the INHIBITION is on record as 34.1%. Then `Cc1ncsc1CN1CC[C@H]2OCC[C@@]2(C(=O)NCC2CC2)C1`, with 53.4%; and `O=C(OC1CCC1)c1ncccc1C(F)(F)F`, with 42.8%; and `Cc1cc(C)cc(Nc2nc(C)cc(=O)n2CC(=O)NC(C)C)c1`, with 34.6%. Then `CC1CCN(CC2CCCN(C(=O)Nc3ccccn3)C2)CC1` (configuration not stated), with 55%; and `Cc1noc(C)c1CN1CC[C@H]2OCC[C@@]2(C(=O)NC2CCCC2)C1`, with 17.1%. Then `CN(C(=O)c1cccc(C#N)c1)c1nnc(C2CCOC2)s1` (configuration not stated), with 24.45%; and `CCNc1ncc(C(=O)NC2CCSC2)cn1` (configuration not stated), with 37.7%. Regarding `Cc1cnn(CC2CCCN2Cc2nccn2C)c1` (configuration not stated), the INHIBITION is reported as 41.2%. On to `COc1ccc(NC(=O)CCN2CC=C(c3cnn(C)c3)CC2)cc1Cl`, for which the INHIBITION stood at -37.2%. Consider `COCCCNC(=O)c1nnsc1-c1ccccc1`, for which the INHIBITION is recorded as -6.42%. Then `Cc1cc(C)cc(CN2CCN(Cc3cccc(CCN)c3)CC2=O)c1`, with 67.7%; and `CCc1noc(C2CCCCN2C(=O)c2cc(C)on2)n1` (configuration not stated), with 22.6%; and `CCCn1ncc2c(C(=O)NC(C)Cn3cccn3)cc(C3CC3)nc21` (configuration not stated), with -24.1%. To `CC(Cc1ccco1)NC(=O)CCn1cccn1` (configuration not stated) belongs 38.6%; to `CN(C)C1COC2(CCN(Cc3nccs3)CC2)C1` (configuration not stated), 11.5%; to `CCOC(=O)[C@H]1[C@@H](O)C(=O)N(C)C12CCN(C(=O)c1ccccc1)CC2`, 58.5%.

Regarding `CCCN(C)CC1CCN(c2ccc(Br)c(C)n2)C1` (configuration not stated), the INHIBITION is recorded as 74.8%. With `COc1ccc(-c2ccncc2)cc1CNC1CCCC1`, the INHIBITION was found to be 51.7%.

For the molecule `Cc1cc(C)n(CC2CCCN2C(=O)c2cccn3ccnc23)n1` (configuration not stated), the INHIBITION is recorded as 15.32%.

Turning to `O=C(NCCCN1CCOCC1)c1ccc(-c2ccccc2)[nH]c1=O`, the INHIBITION was 41.4%. For `N#Cc1ccc(Cl)cc1NCC1CCOC1` (configuration not stated), the INHIBITION is on record as -10.5%. Regarding `CSCc1cc(F)ccc1CNCc1ccncc1`, the INHIBITION is on record as 24.2%. Consider `COCCOc1ncccc1C(=O)N1CCCC(n2ccnc2C)C1` (configuration not stated), for which the INHIBITION was determined as -19.9%. On to `CC(C)NC(=O)N1CCC2(COCc3cnc(N4CCOCC4)nc32)C1` (configuration not stated), for which the INHIBITION stood at -18.4%. To `CCCN1CCN(C(=O)c2scnc2C)CC1` belongs 11.1%; to `CCCc1nc(C)cc(N2CCNC(C(=O)NCc3cccnc3)C2)n1` (configuration not stated), 59.1%. Then `COCC(Nc1nc(N(C)C)nc2c1CCNCC2)c1ccccn1` (configuration not stated), with 34.9%. To `Cc1c(I)cccc1C(=O)NCC1(CO)CC1` belongs -4.86%. Turning to `Cc1nc(-c2ccoc2)n(CC(=O)N(C)CC(C)C)c1C`, the INHIBITION was 50%. To `O=C(C1CC=CC1)N1C[C@@H]2CN(Cc3ccsc3)CCO[C@@H]2C1` belongs 53.2%. As to `Cc1ccc(NC2CCN(C(=O)CCn3nc(C)cc3C)CC2)nn1`, the INHIBITION was 15.4%. Then `O=C(CN1CCOC(Cn2cncn2)C1)NC(C1CC1)C1CC1` (configuration not stated), with 23.9%; and `Cc1ccc(Cl)cc1N1CCN(CC(=O)NC(C)c2ccco2)CC1` (configuration not stated), with 26.8%. To `CCc1ccc(C(=O)N2CCC(Nc3ccc(C)nn3)CC2)o1` belongs 33.8%; to `CN(C)C(=O)CN1CCCCC1c1nc(N)ncc1-c1cccc(F)c1` (configuration not stated), 39.8%. To `O=C(c1ccc(NCc2cccc(F)c2)cc1)N1CCCC1` belongs -16.1%; to `O=C(c1cc(F)ccc1O)N1CCN(C(=O)C2CCC2)CC1`, 6.11%; to `COc1cccc(N2CCN(Cc3cccc(CCN)c3)CC2=O)c1`, 35.1%. With `CCc1nnc2n1CCN(Cc1ncc(-c3ccccc3)o1)C2`, the INHIBITION came to 9.665%. For `CCn1nc(C)cc1C(=O)N1CC[C@H](OC)[C@H]2CN(CC3CC3)C[C@H]21`, the INHIBITION is on record as -6.39%. Then `CC(C)c1nccn1CCC(=O)N1CCCCC1c1ccn[nH]1` (configuration not stated), with 30.95%; and `CC(C)CC(=O)N1C[C@@H]2CCN(c3cnccn3)C[C@@H]2C1`, with 3.81%. To `CC(c1cccnc1)N(C)Cc1cc(O)c2cc(F)ccc2n1` (configuration not stated) belongs 66.8%; to `Cc1nc(C2CCCN(C(=O)c3ccncc3)C2)c2sccn12` (configuration not stated), 35.2%. To `O=C(NCC1(Sc2ccccc2)CC1)c1cc[nH]n1` belongs 5.15%.

As for `COc1cccc(-c2cnc(CNC(C)(C)c3nc(C)cs3)o2)c1`, the INHIBITION was -16%. Then `CCn1ncc2c1C(COC)N(C(=O)Cc1cccs1)CC2` (configuration not stated), with 25.8%; and `CC(C)(CNc1ccc(C#N)c(C(F)(F)F)c1)C(N)=O`, with -21%. Then `CN(Cc1nc(C2CC2)no1)C1CCCN(c2cccnn2)C1` (configuration not stated), with 53.5%; and `CCCNc1ncc(CN2C[C@@H]3CC[C@H]2CN(C2CCOCC2)C3)cn1`, with 1.98%; and `CN(CC(=O)NCCCOc1ccc(F)cc1)c1ccc(C#N)cn1`, with 3.84%. To `COc1ccc(NCC2(O)CCNCC2)cc1OC` belongs 62.7%. On to `CN(Cc1cccnc1)C[C@H]1OC[C@@H]2CCN(C(=O)C3CC3)C[C@@H]21`, for which the INHIBITION amounted to 54.8%. Take `Cc1ccc(CNc2nc(O)cc(C3CC(=O)N(C)C3)n2)cc1` (configuration not stated): the INHIBITION is -16.5%.

`CC(C)=CCCC(C)CN1CCC(n2cc(CO)nn2)CC1` (configuration not stated): the INHIBITION is listed as -109%.

For `Cc1ncccc1NC(=O)C1=NOC2(CCN(Cc3nccs3)C2)C1` (configuration not stated), the INHIBITION turned out to be 9.1%. Turning to `Cc1cc(NCc2csc(-c3ccsc3)n2)no1`, the INHIBITION is -92.1%. To `CCNC(=O)C(C)NC(=O)Nc1ccccc1Cl` (configuration not stated) belongs 62.9%; to `CCOCCCNC(=O)NC(C)c1ccc(-n2cncn2)cc1` (configuration not stated), -31.4%; to `CN(CC1CCOCC1)C1CCCN(c2ccccn2)C1` (configuration not stated), 18.805%.

Take `COCCN1CCN(c2nc(O)cc(Cc3ccccc3F)n2)CC1`: the INHIBITION was determined as 38.7%. Then `Cc1c(C2CCCN(C(=O)c3ccn(C)n3)C2)n2c(nc1=O)CCC2` (configuration not stated), with -9.32%. In the case of `CCn1cc(CN2CCCN(C(=O)CCSC)CC2)cn1`, the INHIBITION is 5.9%.

As to `CCn1ncc2c1CCCC2NCc1ccc(OC)c(C)c1` (configuration not stated), the INHIBITION is listed as 38%. To `O=C(CO)N1CCCC(c2cc(C(F)(F)F)[nH]n2)C1` (configuration not stated) belongs 6.26%; to `CC(C)c1cc(CN(C)C(=O)CN2CCC(C(N)=O)CC2)no1`, 12.7%; to `c1cnn(CCCO[C@@H]2CC[C@H]3[C@H]2OCCN3CC2CCOCC2)c1`, 26.3%. Then `Cc1ccc(CN2C[C@@H]3CCCO[C@@H]3[C@H](N(C)Cc3ccco3)C2)s1`, with -15.1%; and `CN(C(=O)CN1CCCc2cc(F)cc(F)c21)c1ccccc1`, with 43.9%; and `Cc1cnn(CC(C)NCc2nc(-c3ccsc3)oc2C)c1` (configuration not stated), with -7.31%. On to `CCc1cc(OC)c(OC)cc1C(=O)Nc1cccnc1`, for which the INHIBITION was found to be 22.6%.

The record behind these values is ChEMBL document CHEMBL4513216, “Probing the Open Global Health Chemical Diversity Library for Multistage-Active Starting Points for Next-Generation Antimalarials” (ACS Infect Dis, 2020).
